# Measured values: PubChem BioAssay (Tox21)
# Results filed as inconclusive are left out. Unmarked numbers belong to inactive results. Active and inactive are the calls of the source. The call rests on the fitted dose curve.
# Target: Progesterone receptor (Homo sapiens) (UniProt P06401)
# Assay: qHTS assay to identify small molecule agonists of the progesterone receptor (PR) signaling pathway (AID 1346784); further: nearly all actives have a fitted effect of over 30% in size
# Conditions: PR-UAS-bla HEK293T, beta-lactamase FRET ratio, 16 h; series mostly up to 92.4 µM; activation: at the top concentration
# Source text: U.S. Tox21 Program National Center for Advancing Translational Sciences [NCATS] NIH Chemical Genomics Center [NCGC] U.S. Environmental Protection Agency [EPA] National Institutes of Environmental Health Sciences [NIEHS] National Toxicology Program [NTP] U.S. Food and Drug Administration [FDA] […] Endocrine disrupting chemicals (EDCs) and their interactions with steroid hormone receptors like PR causes disruption of normal endocrine function. To identify the compounds that activate PR signaling, a PR-UAS-bla GripTite cell line i.e. PR-UAS-bla HEK 293T (Invitrogen, Carlsbad, CA, USA) containing a beta-lactamase reporter gene under the control of an Upstream Activator Sequence (UAS) was used to screen Tox21 10K compound library.
# Tox21 Assay Protocol Summary: PR-UAS-bla HEK 293T cells were dispensed at 3,000 cells/5 uL of assay medium containing 2% charcoal stripped FBS per well into black wall/clear-bottom 1536-well plates using a Multidrop Combi (ThermoFisher Scientific, Waltham, MA) dispenser. After the assay plates were incubated at a 37C and 5% CO2 for 6hr, 23 nL of compounds dissolved in DMSO, positive controls or DMSO only was transferred to the assay plate by a Pintool station (Kalypsys, San Diego, CA). The plates were incubated at 37C and 5% CO2 for 16hr. Then 1 uL of LiveBLAzer B/G FRET substrate was added using a BioRAPTR FRD (Flying Reagent Dispenser, Aurora Discovery, San Diego, CA). After the plates were incubated at room temperature for 2 hours, fluorescence intensity was measured by an Envision plate reader (PerkinElmer, Shelton, CT).
# On the % scale 0 is the no-effect control and ±100 the full control effect; potency means the concentration at half of the fitted maximal effect.
# Progesterone receptor (Homo sapiens), sequence (P06401 whole entry, looked up): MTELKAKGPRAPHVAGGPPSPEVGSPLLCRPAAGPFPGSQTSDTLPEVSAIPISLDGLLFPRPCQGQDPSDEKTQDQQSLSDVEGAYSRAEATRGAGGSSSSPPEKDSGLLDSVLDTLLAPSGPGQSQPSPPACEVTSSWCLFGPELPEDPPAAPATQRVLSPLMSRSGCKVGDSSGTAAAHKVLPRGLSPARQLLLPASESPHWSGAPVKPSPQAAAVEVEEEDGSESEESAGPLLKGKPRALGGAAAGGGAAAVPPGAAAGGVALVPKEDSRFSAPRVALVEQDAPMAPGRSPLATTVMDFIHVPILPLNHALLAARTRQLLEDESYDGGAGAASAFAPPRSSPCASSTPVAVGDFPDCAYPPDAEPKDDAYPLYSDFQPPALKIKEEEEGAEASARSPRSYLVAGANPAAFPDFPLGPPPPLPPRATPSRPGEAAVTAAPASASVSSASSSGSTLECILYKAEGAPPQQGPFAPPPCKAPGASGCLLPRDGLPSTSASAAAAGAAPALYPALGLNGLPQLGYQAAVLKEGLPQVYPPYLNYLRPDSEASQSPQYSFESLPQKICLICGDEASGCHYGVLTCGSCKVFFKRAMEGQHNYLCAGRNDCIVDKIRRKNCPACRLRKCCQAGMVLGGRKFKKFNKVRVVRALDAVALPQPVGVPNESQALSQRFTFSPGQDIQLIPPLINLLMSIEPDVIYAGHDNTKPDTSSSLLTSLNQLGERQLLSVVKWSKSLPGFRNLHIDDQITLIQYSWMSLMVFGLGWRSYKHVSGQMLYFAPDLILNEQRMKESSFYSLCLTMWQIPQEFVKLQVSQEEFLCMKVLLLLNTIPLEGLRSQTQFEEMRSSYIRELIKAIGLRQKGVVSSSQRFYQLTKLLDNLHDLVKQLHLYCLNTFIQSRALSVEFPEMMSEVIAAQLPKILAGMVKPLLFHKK
Compound,activation,Potency
OCCSc1ccccc1,-2.15%,
O=c1[nH]c2ccc(S(=O)CCN3CCC(Cc4ccc(F)cc4)CC3)cc2o1 (stereo not given),1.75%,
CCC(C(=O)OCCN(CC)CC)c1ccccc1 (stereo not given),-0.503% [at 42.5 µM],
Nc1ccc(C(=O)OCCCOC(=O)c2ccc(N)cc2)cc1,-0.421%,
COC(=O)c1cc(S(N)(=O)=O)ccc1OC,-0.0442% [at 42.5 µM],
C=CC(C)(O)CCCC(C)CCCC(C)CCCC(C)C (stereo not given),,13.6 µM (active)
COc1cc2c(N3CCN(C(=O)Nc4ccc(OC(C)C)cc4)CC3)ncnc2cc1OCCCN1CCCCC1,0.578% [at 42.5 µM],
CN1CCN(CCCN2c3ccccc3Sc3ccc(S(=O)(=O)N(C)C)cc32)CC1,-2.65% [at 42.5 µM],
CCCCCCCCCCCC[N+](C)(C)CC(=O)[O-],-3.4%,
CCCCCCCCCCCC[N+](C)(C)CCCS(=O)(=O)[O-],-3.04%,
N#C/C(=C1\SCC(c2ccccc2Cl)S1)n1ccnc1 (stereo not given),-0.127% [at 42.5 µM],
CC#N,0.18%,
NC(=O)Nc1ccc(Cl)cc1,-1.26%,
CC(C)CCCCCCOC(=O)CCCCC(=O)OCCCCCCC(C)C,-0.203%,
C=CCOC(=O)/C=C\C(=O)OCC=C,1%,
CCN(CC)CCNC(=O)c1ccc(NC(C)=O)cc1,-0.871% [at 42.5 µM],
NC(=O)Nc1ccc(Cl)c(Cl)c1,-4.91%,
CNC(=S)NC,-1.98%,
Nc1ccc(S(=O)(=O)O)c(N)c1,-0.0548%,
Cc1cc(O)c2c(O)c3c(O)cccc3cc2c1,0.0588% [at 42.5 µM],

Compound,activation,Potency
O=C(NCCCN1CCOCC1)c1ccc(Cl)cc1,-2.13% [at 42.5 µM],
CCCC1C(CC)=CC(CC)=CN1c1ccccc1 (stereo not given),8.94%,
CC1=C(C=O)C(C)(C)CCC1,0.422%,
CCCCCCCC/C=C\CCCCCCCC(=O)OC(CO)CO,-0.732%,
CC(C)(C)CC(C)(C)c1ccc(OCCO)cc1,-3.88%,
O=C(/C=C/c1ccccc1)OCCCc1ccccc1,0.231%,
O=C(O)C(Cc1cc(I)c(O)c(I)c1)c1ccccc1 (stereo not given),-2.87% [at 42.5 µM],
Nc1nc(Cl)nc2c1ncn2[C@@H]1O[C@H](CO)[C@@H](O)[C@@H]1F,-4.79% [at 42.5 µM],
CC(=N\O)/C(C)=N/O,-2.94%,
Cc1cc(O)c(C(C)C)cc1Cl,-0.315% [at 42.5 µM],
CCCCCCCCCCCCCCCCBr,1.24% [at 19 µM],
COc1ccc(CCC(=O)c2c(O)cc(O[C@@H]3O[C@H](CO)[C@@H](O)[C@H](O)[C@H]3O[C@@H]3O[C@@H](C)[C@H](O)[C@@H](O)[C@H]3O)cc2O)cc1O,-0.252%,
c1cnc2c(n1)CCCC2,0.371%,
Oc1cc(O)c(Cl)cc1Cl,-2.73%,
C/C=C/C=C/CCCCCCCO,6.04%,
Cc1occc1C(=O)Nc1ccc(C(=O)N2CCC(F)(F)/C(=C\C(=O)N3CCC(N4CCCCC4)CC3)c3ccccc32)cc1,-5.91% [at 42.5 µM],
CCCCC(CC)COC(=O)COc1ccc(Cl)cc1C (stereo not given),0.0613%,
COc1cc2[nH]c(=O)[nH]c(=O)c2cc1OC,4.81% [at 42.5 µM],
CC(C)(CCl)c1ccccc1,-0.236%,
COCC(O)CO (stereo not given),-1.05%,
